Test results reported in PubChem BioAssay (NCATS).
Records with an inconclusive call do not appear. Calls of active or inactive are those of the source. Unless noted, the call rests on the fitted dose curve; in most records, active means well fitted curve in the direction sought with a large enough effect in the repeat runs; inconclusive means weak or mixed curves; inactive means no such curve, though single readings can be large; an effect the other way counts as inactive or inconclusive.

Assays:
[1] = molecular target: Cytochrome P450 2D6 (Homo sapiens) (UniProt P10635); assay: Cytochrome P450 family 2 subfamily D member 6 (CYP2D6) small molecule antagonists: luciferase biochemical (cell-free) qHTS assay (AID 1645840); conditions: P450-Glo CYP2D6 enzyme, luciferin luminescence, 1 h; series mostly up to 57.4 µM; further: nearly all actives have a fitted effect of over 55% in size; further: potency means the concentration at half of the fitted maximal effect
Method in brief: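 P450-Glo CYP2D6 system: proluciferin substrate converted by enzyme to luciferin, read by luminescence proportional to activity. Enzyme-substrate mix with compound 10 min at room temperature, then NADPH regeneration 1 h before detection reagent.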

[2] = molecular target: Cytochrome P450 2C9 (Homo sapiens) (UniProt P11712); assay: Cytochrome P450 family 2 subfamily C member 9 (CYP2C9) small molecule antagonists: luciferase biochemical (cell-free) qHTS assay (AID 1645842); conditions: P450-Glo CYP2C9 enzyme assay, luciferin luminescence; series mostly up to 57.4 µM; further: nearly all actives have a fitted effect of over 55% in size; further: potency means the concentration at half of the fitted maximal effect
Method in brief: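 P450-Glo CYP2C9 system: proluciferin substrate with enzyme in mix containing 0.4% BSA, 10 min at room temperature, then NADPH regeneration solution added and incubated 1 h at 37C. Detection reagent stopped reaction; luminescence read after 20 min as RLU.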

[3] = molecular target: Cytochrome P450 3A4 (Homo sapiens) (UniProt P08684); assay: Cytochrome P450 family 3 subfamily A member 4 (CYP3A4) small molecule antagonists: luciferase qHTS assay (AID 1645841); conditions: P450-Glo CYP3A4 enzyme assay, luciferin luminescence; series mostly up to 57.4 µM; further: nearly all actives have a fitted effect of over 45% in size
Method in brief: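 P450-Glo CYP3A4 enzyme with proluciferin substrate was preincubated with DMSO-dissolved compounds for 10 min at room temperature. NADPH regeneration solution started a 1 h reaction. Detection reagent stopped it, and luminescence was read after 20 min.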

[4] = Primary qHTS for inhibitors of nuclear receptor binding SET domain protein 2 (NSD2) in an isogenic RCH-ACV NSD2 p.E1099K mutant (9B) (AID 1645876; active means well fitted curve in the direction sought with a large enough effect; an effect the other way counts as inactive or inconclusive; further: nearly all actives have a fitted effect of over 70% in size); conditions: RCH-ACV NSD2 E1099K (9B) viability, CellTiter-Glo, 72 h; series mostly up to 44.9 µM
[5] = Primary qHTS for inhibitors of nuclear receptor binding SET domain protein 2 (NSD2) in an RCH-ACV wild type WT cells (2C) (AID 1645877; active means well fitted curve in the direction sought with a large enough effect; an effect the other way counts as inactive or inconclusive; further: nearly all actives have a fitted effect of over 70% in size); conditions: RCH-ACV (leukaemia line) NSD2 WT (2C) viability, CellTiter-Glo, 72 h; series mostly up to 44.9 µM

Cytochrome P450 2D6 (Homo sapiens), sequence (P10635 whole entry, looked up): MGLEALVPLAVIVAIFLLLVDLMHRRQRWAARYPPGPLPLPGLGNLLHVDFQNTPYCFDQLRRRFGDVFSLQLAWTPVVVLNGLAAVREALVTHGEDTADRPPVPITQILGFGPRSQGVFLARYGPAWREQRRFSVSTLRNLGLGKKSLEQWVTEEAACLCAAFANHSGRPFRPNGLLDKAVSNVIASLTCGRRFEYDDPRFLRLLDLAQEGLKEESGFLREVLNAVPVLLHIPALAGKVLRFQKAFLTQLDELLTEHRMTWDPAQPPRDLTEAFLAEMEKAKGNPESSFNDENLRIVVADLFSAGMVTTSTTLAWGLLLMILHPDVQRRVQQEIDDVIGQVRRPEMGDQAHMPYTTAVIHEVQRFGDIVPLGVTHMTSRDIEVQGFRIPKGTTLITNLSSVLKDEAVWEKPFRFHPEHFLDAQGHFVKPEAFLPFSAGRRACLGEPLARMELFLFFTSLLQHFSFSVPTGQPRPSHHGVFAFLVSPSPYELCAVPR
Cytochrome P450 2C9 (Homo sapiens), sequence (P11712 whole entry, looked up): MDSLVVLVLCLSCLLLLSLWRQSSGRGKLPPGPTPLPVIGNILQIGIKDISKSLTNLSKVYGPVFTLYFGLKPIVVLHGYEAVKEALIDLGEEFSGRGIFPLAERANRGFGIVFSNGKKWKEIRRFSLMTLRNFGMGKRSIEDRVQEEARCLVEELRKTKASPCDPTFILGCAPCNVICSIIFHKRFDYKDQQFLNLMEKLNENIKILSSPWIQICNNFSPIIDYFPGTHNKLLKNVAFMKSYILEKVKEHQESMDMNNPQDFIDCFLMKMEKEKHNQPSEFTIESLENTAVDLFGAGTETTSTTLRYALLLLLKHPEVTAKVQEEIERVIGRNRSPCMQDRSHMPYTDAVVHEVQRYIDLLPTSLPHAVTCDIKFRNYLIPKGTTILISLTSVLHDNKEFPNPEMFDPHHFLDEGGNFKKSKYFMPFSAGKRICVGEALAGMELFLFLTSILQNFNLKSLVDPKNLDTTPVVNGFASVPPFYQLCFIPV
Cytochrome P450 3A4 (Homo sapiens), sequence (P08684 whole entry, looked up): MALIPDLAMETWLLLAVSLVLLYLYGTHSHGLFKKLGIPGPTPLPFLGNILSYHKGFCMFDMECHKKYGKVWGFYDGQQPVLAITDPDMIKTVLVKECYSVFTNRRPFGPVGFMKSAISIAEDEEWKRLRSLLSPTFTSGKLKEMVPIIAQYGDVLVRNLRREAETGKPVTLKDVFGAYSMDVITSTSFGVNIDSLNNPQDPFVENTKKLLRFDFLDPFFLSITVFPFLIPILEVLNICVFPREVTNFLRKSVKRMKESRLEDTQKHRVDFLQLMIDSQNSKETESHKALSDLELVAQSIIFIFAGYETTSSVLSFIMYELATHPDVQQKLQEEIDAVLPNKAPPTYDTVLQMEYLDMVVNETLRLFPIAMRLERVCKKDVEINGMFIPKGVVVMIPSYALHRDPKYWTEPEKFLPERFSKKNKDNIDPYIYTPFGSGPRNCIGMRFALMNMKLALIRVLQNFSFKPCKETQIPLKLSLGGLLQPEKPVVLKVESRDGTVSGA

CC[C@H](C(=O)Nc1ccccc1N1CCCC1)c1ccccc1
Potency [1]: 9.52 µM (active) | Potency [2]: 7.56 µM (active)

COc1ccc([C@H](Cc2ccncc2)c2ccccc2)cc1OC1CCCC1
Potency [1]: 12 µM (active) | Potency [2]: 0.425 µM (active)

Cc1[nH]cnc1C[C@H]1CCc2c(C)c3ccccc3n2C1=O
Potency [1]: 0.301 µM (active) | Potency [2]: 0.19 µM (active)

CCCC(CCC)C(N)=O
Potency [1]: inactive | Potency [2]: inactive

Fc1ccc(N2CCN(CCC3OCCc4ccccc43)CC2)cc1 (configuration not stated)
Potency [1]: 1.9 µM (active) | Potency [2]: inactive

CCOC(=O)[C@H](CCc1ccccc1)N[C@H]1CCCN2CCC[C@@H](C(=O)O)N2C1=O
Potency [1]: inactive | Potency [2]: inactive

COc1ccc(S(=O)(=O)N2CCC[C@H]2C(=O)Nc2cc(C)cc(C)c2)cc1
Potency [1]: inactive | Potency [2]: 0.674 µM (active)

O=C(NCc1ccc(OC(F)(F)F)cc1)C1c2c(F)cccc2C(=O)N1CCc1ccccn1 (configuration not stated)
Potency [1]: 10.7 µM (active) | Potency [2]: 3.79 µM (active)

Cc1cn2c(n1)Cc1ccc(Cl)cc1C(c1ccc(N)cc1)=N2
Potency [1]: 16.9 µM (active) | Potency [2]: 12 µM (active)

O=[N+]([O-])c1ccc(Oc2ccc(N=C=S)cc2)cc1
Potency [1]: inactive | Potency [2]: 16.9 µM (active)

Nc1nc2c(s1)CCN(Cc1ccc(Cl)cc1)CC2
Potency [1]: 1.9 µM (active) | Potency [2]: 15.1 µM (active)

CCN(CCNC(=O)Nc1ccccc1Br)c1cccc(C)c1
Potency [1]: 1.9 µM (active) | Potency [2]: 3.79 µM (active)

O=C(CSc1nc2ccccc2c(=O)n1-c1ccccc1)Nc1ccc2c(c1)CCC2
Potency [1]: inactive | Potency [2]: 2.68 µM (active)

CCCCc1ccc(NS(=O)(=O)c2ccc(F)cc2)cc1
Potency [1]: 9.52 µM (active) | Potency [2]: 1.69 µM (active)

CCNC1(C(N)=O)CCN(c2ncnc3c2nc(-c2ccccc2Cl)n3-c2ccc(Cl)cc2)CC1
Potency [1]: 16.9 µM (active) | Potency [2]: 2.13 µM (active)

O=C(OCCO)c1ccccc1O
Potency [1]: inactive | Potency [2]: inactive

CCc1ccc(-c2nc(CSCC(=O)NCCc3ccccc3)c(C)o2)cc1
Potency [1]: 15.1 µM (active) | Potency [2]: 8.49 µM (active)

Cn1ncc(Cl)c1-c1cc(C(=O)N[C@H](CN)Cc2cccc(F)c2)sc1Cl
Potency [1]: 2.68 µM (active) | Potency [2]: 9.52 µM (active)

CN(C)CCOc1cc(NS(=O)(=O)c2c(Cl)cc(C(F)(F)F)cc2Cl)ccc1Cl
Potency [1]: 16.9 µM (active) | Potency [2]: 8.49 µM (active)

CNC(=O)c1ccc2c(c1)CCO[C@H]2CCN1CCN(c2ccc(OC)cc2)CC1
Potency [1]: inactive | Potency [3]: inactive | Potency [4]: inactive | Potency [5]: inactive

C=CC(=O)N1CCCC(n2nc(-c3ccc(Oc4ccccc4)cc3)c3c(N)ncnc32)C1 (configuration not stated)
Potency [1]: 19 µM (active) | Potency [2]: 3.79 µM (active)

CC(C)(C)OC(=O)c1ncn2c1C(C)(C)Nc1ccccc1-2
Potency [1]: inactive | Potency [2]: 10.7 µM (active)

N#Cc1cccc(C(=O)Nc2cc(-c3ccccc3)nn2-c2ccccc2)c1
Potency [1]: inactive | Potency [2]: 2.39 µM (active)

Cc1nc(Nc2ccc(F)cc2)nc(N2CCc3ccccc3C2C)c1C (configuration not stated)
Potency [1]: 7.56 µM (active) | Potency [2]: 5.35 µM (active)

Nc1c(CC(=O)O)cccc1C(=O)c1ccccc1
Potency [1]: inactive | Potency [2]: inactive

O=C(N[C@H]1CCN(C(=O)c2cc(C(F)(F)F)cc(C(F)(F)F)c2)[C@H](Cc2ccc(Cl)cc2)C1)c1ccnc2ccccc12
Potency [1]: inactive | Potency [2]: 10.7 µM (active)

Cc1ccc(C)c(NC(=O)[C@@H]2CCCN2S(=O)(=O)c2cccc3cccnc23)c1
Potency [1]: 16.9 µM (active) | Potency [2]: 6.74 µM (active)

O=C(O)c1ccc(S(=O)(=O)N(Cc2ccc(OC(F)(F)F)cc2)c2ncc(C(F)(F)F)cc2Cl)cc1
Potency [1]: inactive | Potency [2]: 23.9 µM (active)

Clc1cccc(COc2cncc(N3CCNCC3)n2)c1
Potency [1]: 8.49 µM (active) | Potency [2]: inactive

O=C(NCC(=O)N1CCCC1)Nc1ccc2cnccc2c1
Potency [1]: 12 µM (active) | Potency [2]: inactive

NC(=O)c1nc(Nc2ccccc2)sc1NC(=O)C1CCCCC1
Potency [1]: inactive | Potency [2]: 0.601 µM (active)

C[C@H]1CO[C@@H]2Cn3cc(C(=O)NCc4ccc(F)cc4F)c(=O)c(O)c3C(=O)N12
Potency [1]: inactive | Potency [2]: inactive

COc1ccc(OC)c(-c2ccc(NC(=O)c3ccncc3F)cc2)c1
Potency [1]: inactive | Potency [2]: 1.51 µM (active)

COc1cc(-c2nc(N[C@H](CO)Cc3ccccc3)ccc2C(=O)NCCOc2ccccc2)cc(OC)c1OC
Potency [1]: 12 µM (active) | Potency [2]: 1.51 µM (active)

CC(C)(O)c1ccn2c(-c3ccc(F)c(-c4ccc(F)cc4C#N)c3)cnc2c1F
Potency [1]: 19 µM (active) | Potency [2]: 0.756 µM (active)
